Measurements published in ChEMBL document CHEMBL3988442, “University of Dundee, Small-Polar-MMV Screening Library” (2021).
For some assays here: Entries with a potency or affinity are not part of this list.

Columns and labels:
Set-up in all cases: scale not given: direction of the effect not stated beside the values
[1] = biological target: Protein translocase subunit SecA (Escherichia coli (strain K12)) (UniProt P10408); experiment: Assay to Identify E. coli SecA ATPase Inhibitors; type: functional; settings: 30 µM
Sequence of Protein translocase subunit SecA (Escherichia coli (strain K12)) (P10408 whole entry): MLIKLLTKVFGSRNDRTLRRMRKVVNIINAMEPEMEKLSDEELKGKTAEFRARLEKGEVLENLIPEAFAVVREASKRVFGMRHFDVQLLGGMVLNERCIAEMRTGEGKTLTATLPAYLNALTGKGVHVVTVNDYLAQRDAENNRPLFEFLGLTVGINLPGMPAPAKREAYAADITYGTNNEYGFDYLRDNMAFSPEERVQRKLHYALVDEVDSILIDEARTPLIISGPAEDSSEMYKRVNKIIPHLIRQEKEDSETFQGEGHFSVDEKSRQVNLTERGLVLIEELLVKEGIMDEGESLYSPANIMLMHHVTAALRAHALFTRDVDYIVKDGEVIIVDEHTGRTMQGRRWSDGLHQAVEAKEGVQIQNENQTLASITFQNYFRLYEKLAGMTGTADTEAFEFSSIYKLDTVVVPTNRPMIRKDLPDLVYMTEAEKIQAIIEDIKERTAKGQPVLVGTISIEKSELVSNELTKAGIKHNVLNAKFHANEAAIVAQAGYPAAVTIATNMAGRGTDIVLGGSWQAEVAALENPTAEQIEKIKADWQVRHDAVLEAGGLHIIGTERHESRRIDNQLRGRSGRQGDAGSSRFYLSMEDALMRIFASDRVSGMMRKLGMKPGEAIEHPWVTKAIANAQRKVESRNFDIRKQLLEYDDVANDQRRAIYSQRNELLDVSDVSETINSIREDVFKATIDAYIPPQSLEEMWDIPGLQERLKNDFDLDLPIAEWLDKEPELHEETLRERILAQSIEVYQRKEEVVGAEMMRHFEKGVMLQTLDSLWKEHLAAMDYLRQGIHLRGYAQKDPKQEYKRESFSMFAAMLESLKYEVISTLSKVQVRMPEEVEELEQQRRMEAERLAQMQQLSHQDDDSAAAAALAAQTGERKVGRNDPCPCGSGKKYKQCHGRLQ

[2] = biological target: T1, Ubiquitin-activating enzyme e1, putative (Leishmania donovani (strain BPK282A1)) (UniProt E9BSI1); experiment: Leishmania donovani Ubiquitin Activating Enzyme (LdE1); type: functional; settings: 30 µM
T1 sequence (whole entry): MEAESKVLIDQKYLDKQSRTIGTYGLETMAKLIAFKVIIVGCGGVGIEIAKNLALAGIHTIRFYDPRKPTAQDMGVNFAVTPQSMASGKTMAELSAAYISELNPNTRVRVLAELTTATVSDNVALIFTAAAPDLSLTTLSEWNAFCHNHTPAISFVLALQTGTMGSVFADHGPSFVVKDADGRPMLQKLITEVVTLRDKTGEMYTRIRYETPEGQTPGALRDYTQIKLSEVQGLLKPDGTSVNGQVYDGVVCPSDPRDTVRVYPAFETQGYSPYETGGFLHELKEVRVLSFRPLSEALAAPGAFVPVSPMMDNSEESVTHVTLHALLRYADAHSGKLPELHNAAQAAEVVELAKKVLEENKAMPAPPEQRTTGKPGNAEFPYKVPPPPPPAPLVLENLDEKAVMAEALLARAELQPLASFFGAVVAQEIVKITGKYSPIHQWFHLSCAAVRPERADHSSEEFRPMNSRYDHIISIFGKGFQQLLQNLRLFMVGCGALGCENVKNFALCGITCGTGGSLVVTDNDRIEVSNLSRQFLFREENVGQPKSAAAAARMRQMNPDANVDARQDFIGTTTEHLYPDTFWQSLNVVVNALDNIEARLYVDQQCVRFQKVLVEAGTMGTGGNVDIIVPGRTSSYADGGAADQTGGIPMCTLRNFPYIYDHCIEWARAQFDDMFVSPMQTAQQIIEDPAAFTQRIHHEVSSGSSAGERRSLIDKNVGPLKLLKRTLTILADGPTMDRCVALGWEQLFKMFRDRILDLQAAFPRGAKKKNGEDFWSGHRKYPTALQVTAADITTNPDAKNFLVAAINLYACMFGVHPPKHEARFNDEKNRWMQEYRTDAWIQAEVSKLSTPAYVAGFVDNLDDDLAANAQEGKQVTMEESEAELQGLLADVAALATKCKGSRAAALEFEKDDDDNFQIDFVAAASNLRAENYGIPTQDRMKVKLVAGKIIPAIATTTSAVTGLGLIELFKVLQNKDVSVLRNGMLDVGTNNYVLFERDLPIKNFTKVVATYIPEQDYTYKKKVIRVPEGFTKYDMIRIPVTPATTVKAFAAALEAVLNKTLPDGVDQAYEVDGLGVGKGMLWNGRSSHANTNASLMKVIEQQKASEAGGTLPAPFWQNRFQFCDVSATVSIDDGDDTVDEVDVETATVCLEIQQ

[3] = biological target: AMP-activated protein kinase, AMPK (Homo sapiens) (UniProt P54646+O43741+P54619+Q9UGJ0+Q9Y478+Q13131+Q9UGI9); experiment: AMP-dependent Kinase enzyme assay. An in vitro enzyme assay that detects ADP turnover that is directly proportional to AMPK activity. This uses naive AMPK that is activated during the assay with MK-8722; type: functional; settings: 30 µM
[4] = biological target: Sialic acid-binding Ig-like lectin 9 (Homo sapiens) (UniProt Q9Y336); experiment: Hs-Siglec9 ALPHAscreen SOP 20170721; settings: 10 µM
Sequence of Sialic acid-binding Ig-like lectin 9 (Homo sapiens) (Q9Y336 whole entry): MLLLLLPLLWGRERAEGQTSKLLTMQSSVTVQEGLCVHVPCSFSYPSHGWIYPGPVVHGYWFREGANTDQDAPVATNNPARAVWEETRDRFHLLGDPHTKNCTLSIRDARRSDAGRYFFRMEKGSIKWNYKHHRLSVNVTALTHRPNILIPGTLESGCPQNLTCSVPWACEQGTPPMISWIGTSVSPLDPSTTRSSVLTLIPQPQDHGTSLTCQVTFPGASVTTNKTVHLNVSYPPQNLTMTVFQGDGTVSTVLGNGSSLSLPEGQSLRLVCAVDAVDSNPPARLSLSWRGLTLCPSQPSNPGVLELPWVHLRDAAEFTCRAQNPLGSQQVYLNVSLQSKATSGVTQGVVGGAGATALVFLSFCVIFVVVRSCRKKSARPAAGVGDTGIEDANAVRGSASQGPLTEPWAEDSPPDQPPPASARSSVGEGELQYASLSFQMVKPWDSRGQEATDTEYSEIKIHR

[5] = system: Trypanosoma cruzi; experiment: Trypanosoma cruzi phosphomannomutase and mannose-1-phosphate guanylyltransferase assay; type: functional; settings: 10 µM
[6] = biological target: T2, Arginase-2, mitochondrial (Homo sapiens) (UniProt P78540); experiment: in vitro enzyme assay to detect the production of urea directly proportional to the activity of Arginase II; type: functional; settings: 33.3 µM; note: in the data most compounds retested in dose-response had high values
T2 sequence (whole entry): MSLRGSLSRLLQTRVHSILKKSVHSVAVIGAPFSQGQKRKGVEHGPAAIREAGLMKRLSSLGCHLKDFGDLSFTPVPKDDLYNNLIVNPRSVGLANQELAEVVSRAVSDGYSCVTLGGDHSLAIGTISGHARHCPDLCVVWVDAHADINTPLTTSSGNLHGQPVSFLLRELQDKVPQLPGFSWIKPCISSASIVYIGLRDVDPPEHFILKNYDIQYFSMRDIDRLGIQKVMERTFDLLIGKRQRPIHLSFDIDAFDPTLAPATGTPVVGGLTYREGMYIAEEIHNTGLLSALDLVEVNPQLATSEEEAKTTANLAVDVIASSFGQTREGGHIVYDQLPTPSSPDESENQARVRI

[7] = biological target: T3, Proteasome subunit beta (Trypanosoma cruzi) (UniProt O96673); experiment: Trypanosoma cruzi proteasome chymotrypsin-like activity (TcProtChymo) assay.; note: in the data most compounds retested in dose-response had high values; type: functional; settings: 9.37 µM
T3 sequence (whole entry): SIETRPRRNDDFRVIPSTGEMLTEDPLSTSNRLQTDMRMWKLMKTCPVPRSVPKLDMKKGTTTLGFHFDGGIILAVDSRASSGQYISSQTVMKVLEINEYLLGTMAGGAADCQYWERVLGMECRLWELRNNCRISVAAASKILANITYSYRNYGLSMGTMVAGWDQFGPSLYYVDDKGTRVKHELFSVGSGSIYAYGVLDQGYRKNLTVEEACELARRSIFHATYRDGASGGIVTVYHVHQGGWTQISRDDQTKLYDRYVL

[8] = species on record: Homo sapiens; experiment: To identify inhibition of the IFN signalling (Jak-Stat) pathway via expression of an eGFP reporter gene under the control of an IFN-stimulated response element (ISRE) containing MxA promoter.; type: functional; settings: 30 µM
[9] = biological target: T4, Tyrosyl-tRNA synthetase, putative (Trypanosoma cruzi (strain CL Brener)) (UniProt Q4DSP6); experiment: Trypanosoma cruzi tyrosyl tRNA synthetase (TcYRS) _High Tyrosine SOP; type: functional; settings: 30 µM; note: in the data most compounds retested in dose-response had high values
T4 sequence (whole entry): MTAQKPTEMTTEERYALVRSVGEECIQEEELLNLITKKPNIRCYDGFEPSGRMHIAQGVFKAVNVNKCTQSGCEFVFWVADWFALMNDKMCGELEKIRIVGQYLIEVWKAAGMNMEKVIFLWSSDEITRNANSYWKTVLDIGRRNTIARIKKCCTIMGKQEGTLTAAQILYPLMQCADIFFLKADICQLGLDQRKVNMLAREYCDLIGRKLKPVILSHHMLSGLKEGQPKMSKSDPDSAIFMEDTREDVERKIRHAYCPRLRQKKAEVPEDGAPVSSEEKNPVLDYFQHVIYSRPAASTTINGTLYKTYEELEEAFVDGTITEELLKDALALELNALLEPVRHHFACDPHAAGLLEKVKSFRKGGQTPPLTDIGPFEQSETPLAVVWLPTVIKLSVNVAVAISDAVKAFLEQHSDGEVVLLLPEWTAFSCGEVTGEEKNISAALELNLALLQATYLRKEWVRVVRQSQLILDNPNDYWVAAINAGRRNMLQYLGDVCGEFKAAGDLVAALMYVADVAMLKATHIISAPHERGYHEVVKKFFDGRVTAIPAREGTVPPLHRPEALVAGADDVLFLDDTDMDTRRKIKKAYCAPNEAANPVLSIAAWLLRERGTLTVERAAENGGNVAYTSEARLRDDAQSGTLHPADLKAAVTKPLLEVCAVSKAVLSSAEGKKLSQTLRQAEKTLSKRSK

[10] = biological target: T4, Tyrosyl-tRNA synthetase, putative (Trypanosoma cruzi (strain CL Brener)); experiment: Trypanosoma cruzi tyrosyl tRNA synthetase (TcYRS) SOP; type: functional; settings: 30 µM
[11] = biological target: Chromo domain-containing protein 1 (Saccharomyces cerevisiae (strain ATCC 204508 / S288c) (Baker's yeast)) (UniProt P32657); experiment: ScCHD-1 Enzyme Inhibition Assay; type: functional; settings: 30 µM; note: in the data most compounds retested in dose-response had high values
Sequence of Chromo domain-containing protein 1 (Saccharomyces cerevisiae (strain ATCC 204508 / S288c) (Baker's yeast)) (P32657 whole entry, the tested form may be a part): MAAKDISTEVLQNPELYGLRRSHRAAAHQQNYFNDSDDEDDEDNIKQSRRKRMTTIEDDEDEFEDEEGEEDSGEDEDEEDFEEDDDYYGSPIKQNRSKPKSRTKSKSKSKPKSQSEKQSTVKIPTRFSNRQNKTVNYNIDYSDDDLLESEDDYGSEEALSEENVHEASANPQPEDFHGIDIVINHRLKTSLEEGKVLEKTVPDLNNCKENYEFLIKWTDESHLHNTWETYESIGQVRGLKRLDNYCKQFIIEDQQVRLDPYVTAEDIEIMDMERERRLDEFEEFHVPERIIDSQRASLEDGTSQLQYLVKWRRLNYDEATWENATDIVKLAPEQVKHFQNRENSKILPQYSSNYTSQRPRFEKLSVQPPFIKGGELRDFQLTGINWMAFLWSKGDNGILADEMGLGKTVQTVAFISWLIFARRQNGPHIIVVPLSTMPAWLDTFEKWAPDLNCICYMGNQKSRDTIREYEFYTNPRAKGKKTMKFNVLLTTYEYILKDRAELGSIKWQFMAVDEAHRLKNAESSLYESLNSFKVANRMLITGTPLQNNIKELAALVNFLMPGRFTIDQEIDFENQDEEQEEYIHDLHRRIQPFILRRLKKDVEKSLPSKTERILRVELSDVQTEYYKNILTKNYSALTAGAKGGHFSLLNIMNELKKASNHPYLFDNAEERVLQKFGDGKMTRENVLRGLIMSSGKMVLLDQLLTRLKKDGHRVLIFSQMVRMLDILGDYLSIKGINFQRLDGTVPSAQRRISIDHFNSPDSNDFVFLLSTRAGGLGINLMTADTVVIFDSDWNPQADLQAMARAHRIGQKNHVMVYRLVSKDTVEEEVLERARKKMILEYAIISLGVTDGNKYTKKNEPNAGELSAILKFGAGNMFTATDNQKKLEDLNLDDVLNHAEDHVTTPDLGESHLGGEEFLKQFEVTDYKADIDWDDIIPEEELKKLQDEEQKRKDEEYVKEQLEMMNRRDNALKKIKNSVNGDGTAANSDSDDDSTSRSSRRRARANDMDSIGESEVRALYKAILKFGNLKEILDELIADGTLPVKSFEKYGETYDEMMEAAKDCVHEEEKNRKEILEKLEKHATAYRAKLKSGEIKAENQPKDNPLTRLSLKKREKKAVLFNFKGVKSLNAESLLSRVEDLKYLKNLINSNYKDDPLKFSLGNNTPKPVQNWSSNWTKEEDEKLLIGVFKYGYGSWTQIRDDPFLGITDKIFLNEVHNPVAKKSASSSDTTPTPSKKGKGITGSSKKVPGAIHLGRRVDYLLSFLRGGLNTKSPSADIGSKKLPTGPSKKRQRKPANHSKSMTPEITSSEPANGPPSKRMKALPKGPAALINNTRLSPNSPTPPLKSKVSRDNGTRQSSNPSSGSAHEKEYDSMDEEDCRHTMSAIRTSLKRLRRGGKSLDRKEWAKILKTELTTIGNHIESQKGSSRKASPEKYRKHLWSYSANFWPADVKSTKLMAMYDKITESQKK

Structure (SMILES)	Percent Effect [1] [%]	Percent Effect [2] [%]	Percent Effect [3] [%]	Percent Effect [4] [%]	Percent Effect [5] [%]	Percent Effect [6] [%]	Percent Effect [7] [%]	Percent Effect [8] [%]	Percent Effect [9] [%]	Percent Effect [10] [%]	Percent Effect [11] [%]
CNS(=O)(=O)Cc1ccc(CNC(=O)c2cccc(C)n2)cc1	-2.39	23.4	0.0556	2.86	4.12	-3.92	5.57	15.5	11.7	21.9	-7.52
O=C(C1=CCCC1)N1CCO[C@H]2[C@@H](Oc3ccccn3)CC[C@@H]21	-2.61	13.3	4.5	0.0747	0.787	3.96	9.96	9.01	7.45	16.7	-3.61
Nc1nccc(NCc2cc3n(n2)CCCN(C2CCCCC2)C3)n1	-1.87	13.7	-1.77	1.73	-0.198	-1.2	24.4	2.07	9.38	23.5	-4.35
Cc1cc(CC(=O)N(CC2CN(C)CCO2)c2nccs2)no1 (configuration not stated)	1.69	0	-0.764	6.8	6.41	2.03	1.08	-15.8	0	6.1	-3.54
CC(C)c1ccc(OCn2ccc(C(=O)N3CCCC3)n2)cc1	-3.25	10.4	1.81	12.1	6.2	-81.4	12.5	52.2	3.23	8.64	-6.24
CN(C)C(=O)CC1CC2(CCNCC2)c2cc(F)ccc21 (configuration not stated)	-1.58	-5.41	8.49	-3.96	-6.35	-2.23	21	-0.894	-2.16	0	1.02
COc1ccc(Oc2cncc(C3CCCN3C(C)=O)n2)cc1 (configuration not stated)	-0.946	12.2	4.91	-7.65	-3.56	0.696	9.36	15.2	0	3.9	-11.7
Cc1cc(C)nc(CCNC(=O)[C@H]2CNC[C@@H](C(=O)N3CCCC3)C2)n1	-5	0	2.23	-0.778	-8.33	-5.59	5.91	29.4	2.08	3.7	-3.88
CCN(CC)C1CCN(C(=O)NCc2c(C)noc2C)CC1	-3.56	5.48	-3.43	2.27	0.198	-3.59	10.9	-3.14	7.29	13.6	-1.04
COc1cccc(CNCc2nnc3n2CC(C(F)(F)F)CC3)c1 (configuration not stated)	0.608	-2.7	-0.757	8.38	1.27	45.4	5.92	9.33	6.45	16.1	-13
COc1cccn(CC(=O)N(C)Cc2ccoc2)c1=O	-7	-5.48	-5.18	30.6	1.59	0.399	2.48	-11	2.08	3.7	1.52
CCn1cnnc1CNC(=O)N(C)Cc1ccc2c(c1)OCCO2	-0.341	-16.2	-15.5	-4.03	0.66	-14.8	14.6	2.89	9.36	25.9	-8.11
COCC(C)(O)CNC(=O)COc1ccccc1OC (configuration not stated)	-1.78	2.74	6.7	-4.63	-4.31	2.27	8.52	1.8	5.38	7.5	-3.71
CCn1c(C)nnc1CN(C)C1CCN(Cc2cnc(C)cn2)C1 (configuration not stated)	-3.27	10.8	-13.9	0.873	-0.88	-2.73	7.81	16.2	8.6	18.5	-7
CN(CCCc1ccccc1)Cc1nc2c(cnn2C)c(=O)[nH]1	-1.94	8.11	-7.46	-2.26	-7.26	2.4	5.95	18.9	4.43	13.6	-1.12
COc1ccnc(N2CCN(C(=O)c3cnn(C)c3C3CC3)CC2)n1	-5.79	10.8	-3.14	28.6	3.81	0.744	6.61	-9.54	4.3	16.1	-13.1
COc1cccc(S(=O)(=O)NC2CNC(=O)C2)c1 (configuration not stated)	-6	2.74	3.51	9.97	6.66	-1.36	2.31	-0.016	4.3	12.5	-5.21
CC(=O)c1cccc(OCCCC(=O)N(C)Cc2ccccn2)c1	0.239	0	-2.92	15.9	4.25	2.86	10.5	-7.21	-0.529	4.88	-9.86
CC(C)N(C)S(=O)(=O)N(C)Cc1ccc2c(c1)OCO2	-6.28	15.6	-11.7	5.6	10.5	2.49	12.7	13.3	5.83	21.9	-8.74
N#Cc1cccc(S(=O)(=O)NC2CCN(Cc3ccccc3)C2=O)c1 (configuration not stated)	-2.71	12.7	0.264	4.28	-4.44	-6.84	2.21	1.05	3.45	11.4	-7.32
Cc1nc(CN2CCCN(C(=O)C(C)OCC3CC3)CC2)cs1 (configuration not stated)	-1.24	3.8	0.098	0.839	3.38	0.215	10.6	4.67	3.12	2.53	-18.2
Cc1cnn(C2CN(CC(O)c3ccc4c(c3)OCCO4)C2)c1 (configuration not stated)	-0.511	-24	-2.25	-4.57	-0.292	0	7.5	10.6	13.7	13.6	-6.83
